Measured values reported in PubChem BioAssay AID485341 (National Center for Advancing Translational Sciences (NCATS), 2010).
Out of some 330,000 compounds screened, about 1,700 (0.52%) were called active. Entries that show only a call come without a potency. The call rests on the fitted dose curve; in most records, active means well fitted inhibition curve with a large enough effect; inconclusive means small, poorly fitted or top-dose-only effect; inactive means no such curve, though single readings can be large or run the other way. The full list was thinned out, with actives kept by preference.

molecular target: Beta-lactamase (Escherichia coli (strain K12)) (UniProt P00811); assay: qHTS Inhibitors of AmpC Beta-Lactamase (assay without detergent); conditions: AmpC nitrocefin hydrolysis, absorbance 480 nm, 0.0001% Triton; series mostly up to 57.1 µM; further: nearly all actives have a fitted effect of over 20% in size
Sequence (P00811 whole entry, looked up): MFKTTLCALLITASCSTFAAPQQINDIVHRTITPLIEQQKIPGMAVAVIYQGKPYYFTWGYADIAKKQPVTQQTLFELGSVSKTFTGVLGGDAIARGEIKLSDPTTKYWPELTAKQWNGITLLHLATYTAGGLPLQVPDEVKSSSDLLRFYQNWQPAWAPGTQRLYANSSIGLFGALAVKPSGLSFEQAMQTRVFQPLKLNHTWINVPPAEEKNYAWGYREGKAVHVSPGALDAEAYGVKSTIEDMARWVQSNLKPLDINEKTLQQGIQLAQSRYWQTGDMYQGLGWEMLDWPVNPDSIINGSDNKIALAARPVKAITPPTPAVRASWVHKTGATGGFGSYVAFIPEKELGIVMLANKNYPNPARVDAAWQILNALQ
Method in brief: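 AmpC (5.3 nM in the dispensed reagent) in 20 mM phosphate pH 7.0 with 0.01% (detergent screen) or 0.0001% Triton X-100 was preincubated with compounds for 15 min at room temperature. Nitrocefin was then added from an 800 uM solution, and hydrolysis was followed at 480 nm.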
Potency means the concentration at half of the fitted maximal effect.

| SMILES | Potency |
| --- | --- |
| C/C(=N\Nc1ncc(Cl)cc1Cl)c1ccc(S(=O)(=O)NCc2ccco2)cc1 | 31.6 µM (active) |
| O=C1CSC(=S)N1/N=C/c1ccc(O)c([N+](=O)[O-])c1 | inactive |
| Cc1nn(C)c(Cl)c1CN1CCC(Oc2ccc(C(=O)N3CCCC3)cc2)CC1 | inactive |
| CCN1CCN(Cc2nc3c(c(=O)n(C)c(=O)n3C)n2CC(=O)c2ccccc2)CC1 | 1.58 µM (active) |
| Cc1ccc(NS(=O)(=O)c2ccc(C(C)(C)C)cc2)cn1 | inactive |
| Cn1c2c(c(=O)n(C)c1=O)CN(Cc1ccco1)CN2 | inactive |
| C=CCNCCCCOc1ccccc1 | inactive |
| CCN(CC(=O)Nc1ccc(Cl)c(S(=O)(=O)N(C)C)c1)Cc1nc2ccccc2c(=O)[nH]1 | inactive |
| O=C(COC(=O)c1cc(=O)[nH]c2ccccc12)Nc1nc(-c2cccc(Br)c2)cs1 | 14.1 µM (active) |
| O=C(NC1CCN(C(=S)NCc2ccco2)CC1)c1ccc(F)cc1 | inactive |
| Cc1ccc(-c2csc3nnc(SCC(=O)NCc4ccco4)n23)cc1 | 0.316 µM (active) |
| Cc1ccc(N2C(=O)C(CC(=O)Nc3cccc(F)c3)N(CCc3ccncc3)C2=O)cc1 (configuration not stated) | inactive |
| Cn1cccc1Cc1nnc(SCC(=O)NCc2ccc3c(c2)OCO3)n1CCc1ccccc1 | inactive |
| O=C(Cn1nc(Cc2cccnc2)c2ccccc2c1=O)NCC1CCCO1 (configuration not stated) | 0.501 µM (active) |
| CC(C)CN(C(=O)COC(=O)c1ccc(Cl)c(N)c1)c1c(N)n(Cc2ccccc2)c(=O)[nH]c1=O | 28.2 µM (active) |
| O=C(c1ccc(Cl)nc1)N1CCN(S(=O)(=O)c2ccc3c(c2)OCCO3)CC1 | inactive |
| Clc1ccccc1-c1cc(COc2ccc3ccccc3c2)no1 | inactive |
| CC(=O)C1C(c2cccc(Oc3ccccc3)c2)NC(=O)NC1(O)C(F)(F)F (configuration not stated) | inactive |
| Cn1cc(C(=O)NCc2ccccc2F)cn1 | inactive |
| CCC(CC)C(=O)N1CC(=O)Nc2ccc(Br)cc2C1c1ccccc1 (configuration not stated) | 0.891 µM (active) |
| CN(C)/C=N/c1cc(=O)n(C)c(=O)n1CC1CC1 | inactive |
| COc1ccc(NC(=O)CSc2nc(C)cs2)cc1 | inactive |
| CCOc1ccc(CN2CCNC(=O)C2CC(=O)NCCCC2CCCC2)cc1 (configuration not stated) | inactive |
| Cc1ncn2cc(-c3ccc(Cl)cc3Cl)[nH]c(=O)c12 | inactive |
| CC(NC(=O)COC(=O)c1cc(=O)[nH]c2ccccc12)c1ccccc1 (configuration not stated) | inactive |
| Cc1cc(C)c(OCCN2CC(C)OC(C)C2)c(Br)c1 (configuration not stated) | inactive |

| SMILES | Potency |
| --- | --- |
| COc1ccc(NC(=O)c2sccc2SCC#N)cc1 | 4.47 µM (active) |
| Cc1ccc(N(CC(=O)Nc2cc(C)cc(C)c2)S(=O)(=O)c2cccc3nonc23)cc1 | 15.8 µM (active) |
| O=C1CCN(Cc2ccc([N+](=O)[O-])cc2)CCN1[C@H](CO)Cc1ccccc1 | inactive |
| CCn1c(SCCC(C)C)nnc1-c1c[nH]c2ccccc12 | inactive |
| O=C(NC1CC1)C1=C[C@H](c2c[nH]c3ccccc23)C[C@H](OCc2ccc(CO)cc2)O1 | inactive |
| CCNC(=O)NC(=O)C(C)OC(=O)C1CCN(S(=O)(=O)c2ccccc2F)CC1 (configuration not stated) | inactive |
| CC(C)CCN1C(=O)c2ccc(C(=O)Nc3cccc(S(N)(=O)=O)c3)cc2C1=O | inactive |
| Clc1ccc(Cl)c(Oc2ccc(Oc3nc(Cl)ccc3Cl)cc2)n1 | inactive |
| COc1ccccc1CNC(=O)C1CCCN(S(=O)(=O)c2cccc3cccnc23)C1 (configuration not stated) | 22.4 µM (active) |
| CCOC(=O)C1C(c2ccc(O)cc2)NC(=O)NC1(O)C(F)(F)F (configuration not stated) | inactive |
| CC(=O)Nc1ccc(S(=O)(=O)Nc2nc(-c3ccc(C(C)(C)C)cc3)cs2)cc1 | 35.5 µM (active) |
| Cn1c(=NC(=O)c2ccc3c(c2)OCCO3)sc2cc(S(C)(=O)=O)ccc21 | inactive |
| CCOC(=O)N1CCN(C(=O)CSc2nnc(-c3c[nH]c4ccccc34)n2CCOC)CC1 | inactive |
| COc1ccc(C(CC(=O)c2ccccc2)S(=O)(=O)c2ccccc2)cc1 (configuration not stated) | inactive |
| COc1cccc(/C=N/NC(=O)CNC(=O)c2ccc(S(=O)(=O)N3CCOCC3)cc2)c1OC | inactive |
| O=c1oc2ccccc2c(CNc2ccccc2)c1[N+](=O)[O-] | inactive |
| O=C(NCc1ccc(Cl)cc1)C(=O)NCC1CCCN1S(=O)(=O)c1cccs1 (configuration not stated) | 35.5 µM (active) |
| c1nc(COc2nsnc2N2CCOCC2)cs1 | inactive |
| COc1ccccc1N(CC(=O)Nc1ccc(C(F)(F)F)cc1)S(C)(=O)=O | inactive |
| CN(c1ccccn1)c1ncnc2[nH]ncc12 | inactive |
| COc1ccccc1C(CNC(=O)c1cccc(S(=O)(=O)Nc2ccc(F)cc2)c1)N(C)C (configuration not stated) | inactive |
| O=C(c1cc2cc(Br)cc(Br)c2oc1=O)N1CCOCC1 | inactive |
| CCc1ccc(C(=O)NN=C2CCCCCC2)s1 | inactive |
| NS(=O)(=O)c1ccc(CNC(=O)c2cccc(S(=O)(=O)N3CCc4ccccc43)c2)cc1 | 14.1 µM (active) |
| Nn1c(SCC(=O)NC(=O)NC2CCCC2)nnc1-c1ccccc1F | inactive |
| Cc1cc2ccccn2c1C(=O)c1cccc(F)c1 | inactive |

| SMILES | Potency |
| --- | --- |
| COc1ccc(NC(=O)c2ccc(C#CC(C)(C)O)cc2)cc1 | inactive |
| Cc1ccc(CNC(=O)CCNS(=O)(=O)c2cccc3nonc23)cc1 | inactive |
| COc1ccccc1C(=O)COC(=O)COc1ccc(C#N)cc1 | inactive |
| O=C(Cn1cc2c(n1)CCCCC2)NCCN1CCOCC1 | inactive |
| Cn1c(-c2ccc(F)cc2)cnc1SCC(=O)NCc1ccco1 | inactive |
| COc1cc2c(-c3ccc4c(c3)OCO4)c(-c3ccsc3)oc(=O)c2cc1OC | inactive |
| CNC(=S)N/N=C/c1cn(Cc2ccc(C)cc2)c2ccccc12 | inactive |
| Cc1c(Cl)cnc(NC(=O)COC(=O)c2ccc(S(=O)(=O)NCc3ccco3)cc2)c1Cl | inactive |
| O=C(CSC(=S)N1CCOCC1)c1ccccc1 | inactive |
| Cn1nnnc1SCC(=O)Nc1cccc(S(=O)(=O)N2CCCCC2)c1 | inactive |
| C=CS(=O)c1sc(Cl)c(N2CCOCC2)c1[N+](=O)[O-] (configuration not stated) | inactive |
| CC/C(C)=N/Nc1nc2sc3c(c2c(=O)[nH]1)CC(C)(C)OC3 | 1.12 µM (active) |
| Nc1nc2n(n1)C(c1ccco1)CC(c1ccc(Cl)c(Cl)c1)N2 (configuration not stated) | inactive |
| CCOC(=O)c1c(CNCc2ccccc2F)c2sc(C)cc2n1C | inactive |
| O=C(CSc1nnc(-c2ccncc2)n1C1CCCCC1)Nc1ccccc1 | inactive |
| Cc1cccc(C(=O)OCC(=O)Nc2sc3c(c2C#N)CCC3)c1 | inactive |
| c1csc(-c2nnc(COc3ccc4c(c3)OCO4)o2)c1 | inactive |
| O=C(CSc1ccccc1)Nc1cccc(S(=O)(=O)N2CCCCC2)c1 | inactive |
| O=C(Nc1ccc(S(=O)(=O)N2CCc3ccccc3C2)cc1)c1ccccc1 | inactive |
| Cc1ccc(NC(=O)c2cccc(S(=O)(=O)N3CCCc4ccccc43)c2)nc1 | inactive |
| Cc1ccccc1-c1nc(CS(=O)(=O)CC(=O)N2CCc3ccccc3C2)c(C)o1 | 11.2 µM (active) |
| CCOc1ccc(N2C(=O)CN(c3cccc4ccccc34)C2=S)cc1 | 10 µM (active) |
| CC(=O)N1C(=O)/C(=C2\SC(=S)N(NC(=O)c3ccc(O)cc3)C2=O)c2ccccc21 | 20 µM (active) |
| Cc1cc2ccccn2c1C(C[N+](=O)[O-])c1c(F)cccc1Cl (configuration not stated) | inactive |
| COc1ccccc1C(=O)Nc1ccc(C)c(S(=O)(=O)N2CCCCC2)c1 | inactive |
| Cc1cc(=O)[nH]c(SCc2cc(Cl)ccc2OC(F)F)n1 | inactive |

| SMILES | Potency |
| --- | --- |
| CCCNS(=O)(=O)c1ccc(CCC(=O)N2CCCC2)cc1 | inactive |
| O=C(COC(=O)c1cc(=O)[nH]c2ccccc12)NCc1cccc(Cl)c1 | inactive |
| O=C(O)CCCN1C(=O)c2ccccc2Sc2ncccc21 | inactive |
| O=C(Cn1nc(Cc2cccnc2)c2ccccc2c1=O)NCC1COc2ccccc2O1 (configuration not stated) | inactive |
| CCOC(=O)c1cccc(NC(=O)CN(c2ccc(C)cc2)S(=O)(=O)c2c(C)noc2C)c1 | inactive |
| Cc1ccc(N=Cc2c(O)cc(C)oc2=O)c(C)c1 | inactive |
| N#Cc1c(NC(=O)CCCl)sc2c1CCCCC2 | inactive |
| COC(=O)c1c(NC(=O)c2ccc(S(=O)(=O)N3CCOCC3)cc2)sc2c1CCN(C(C)C)C2 | inactive |
| COCCN(CCOC)S(=O)(=O)c1ccc(C(=O)Nc2nc3c(s2)CCc2ccccc2-3)cc1 | inactive |
| CC(C)CCN1NC2(CCC(C)CC2)NC1=S (configuration not stated) | inactive |
| O=C(c1cccnc1)N(c1cc2sc(=O)oc2c2ccccc12)S(=O)(=O)c1ccccc1 | inactive |
| Cc1ccccc1SCC(=O)OCC(=O)N1CC(=O)Nc2ccccc21 | inactive |
| N#Cc1ccccc1Sc1ccccc1C(=O)OCC(=O)NC1CCCCC1 | 35.5 µM (active) |
| Nc1cc(N)nc(SCC(=O)Nc2cccc(S(=O)(=O)N3CCCCC3)c2)n1 | 25.1 µM (active) |
| COCCN(CCOC)S(=O)(=O)c1ccc(/C(O)=C(\C#N)c2nc3ccccc3[nH]2)cc1 | inactive |
| Cc1cc(=O)[nH]c(SCc2cccc(F)c2)n1 | inactive |
| O=C(CSC(=S)N1CCOCC1)c1cc(Br)cc(Br)c1O | 20 µM (active) |
| Cc1nn(CC(=O)NCC2CCCO2)c(=O)c2cc3ccccc3n12 (configuration not stated) | inactive |
| Oc1c(CN2CCCC2)cc(COCc2ccccc2)c2cccnc12 | inactive |
| Cc1cc(-c2nnc(CCC(=O)NC(c3ccccc3)c3ccccc3)o2)no1 | inactive |
| Cc1ccc(NC2=C(Cl)C(=O)OC2OC(=O)c2ccccc2C)cc1 (configuration not stated) | 3.98 µM (active) |
| CC1(c2ccccc2Cl)NC(=O)N(CC(=O)NC(=O)NCc2ccco2)C1=O (configuration not stated) | inactive |
| O=C(CSc1nnc2scc(-c3ccc(F)cc3)n12)NCc1ccco1 | inactive |
| COCCNC(=O)Cn1cc2c(n1)CCCCC2 | inactive |
